In PubChem BioAssay (Tox21):
Values without a mark were called inactive. Inconclusive results are not listed. A call without a number means that no potency is given here. The source made the active and inactive calls. Unless noted, calls come from the whole dose curve; as a rule, active = well fitted curve in the direction sought with a large enough effect in the repeat runs; inconclusive = weak or mixed curves; inactive = no such curve, though single readings can be large; an effect the other way counts as inactive or inconclusive.

Key:
[1] = target: Thyrotropin receptor (Homo sapiens) (UniProt P16473); test: qHTS assay to identify small molecule agonists of the thyroid stimulating hormone receptor (TSHR) signaling pathway (AID 1224843; calls by dose curve; note: nearly all actives have a fitted effect of over 45% in size)
In short: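 Agonist activity read as cAMP rise via d2/cryptate HTRF competition, 1 h room-temperature detection, in HEK293 cells expressing TSHR. Fifteen-point titrations, each run in triplicate, with a 30 min room-temperature incubation beforehand.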

[2] = qHTS assay to identify small molecule agonists of the hypoxia (HIF-1) signaling pathway - cell viability counter screen (AID 1224844; calls by dose curve; note: nearly all actives have a fitted effect of over 50% in size)
In short: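 In this counter screen, HRE-bla ME-180 cell viability after 17 hrs of compound exposure at 37C was read by CellTiter-Glo luminescence, multiplexed with the beta-lactamase reporter measurement.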

[3] = qHTS assay to identify small molecule agonists of H2AX - cell viability counter screen (AID 1224847; calls by dose curve;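 note: wild-type CHO-K1 cells; top concentration of the series differs between compounds; nearly all actives have a fitted effect of over 30% in size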)
In short: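 After overnight plating of 1000 CHO-K1 cells per well, a 15-concentration compound series was applied for 3 hr at 37C. Luminescence from CellTiter-Glo, read following 30 min at room temperature, reflected cell viability.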

[4] = qHTS RealTime-Glo MT Cell Viability Assay in HepG2 cells - 24 hour (AID 1224867); note: nearly all actives have a fitted effect of over 50% in size
In short: (§1)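 HepG2 cells were seeded at 600 cells/well together with NanoLuc luciferase and a cell-permeant prosubstrate, preincubated 5 h at 37 C/5% CO2, then pin-dosed with compounds in DMSO. Nonlytic luminescence from viable cells was read at each time point.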

[5] = qHTS RealTime-Glo MT Cell Viability Assay in HEK293 cells - 32 hour (AID 1224868); note: top concentration of the series differs between compounds; nearly all actives have a fitted effect of over 50% in size
In short: (§2)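 HEK293 cells were seeded at 600 cells/well together with NanoLuc luciferase and cell-permeant prosubstrate, preincubated 5 h at 37 C/5% CO2, then given compound in DMSO by pintool. Luminescence from viable-cell prosubstrate reduction was read repeatedly over 40 h.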

[6] = A CellTox Green Cytotoxicity Assay to monitor cytotoxicity in HEK293 cells - 0 hour (AID 1224869); note: nearly all actives have a fitted effect of over 50% in size
In short: (§3)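 Real-time, in one plate: 600 HEK293 cells/well with dead-cell DNA dye, pinned compound after 5 h, 37 C incubation over 40 h; viable cells give no appreciable fluorescence.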

[7] = qHTS RealTime-Glo MT Cell Viability Assay in HepG2 cells - 40 hour (AID 1224870); note: nearly all actives have a fitted effect of over 50% in size
In short: (§4)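 Real-time viability: cells seeded at 600 per well together with NanoLuc and cell-permeant prosubstrate, compounds added after 5 h incubation. Luminescence tracked at 0, 8, 16, 24, 32 and 40 h of exposure.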

[8] = A CellTox Green Cytotoxicity Assay to monitor cytotoxicity in HEK293 cells - 40 hour (AID 1224871); note: nearly all actives have a fitted effect of over 45% in size
In short: as §3

[9] = qHTS RealTime-Glo MT Cell Viability Assay in HEK293 cells - 16 hour (AID 1224872)
In short: as §2

[10] = qHTS RealTime-Glo MT Cell Viability Assay in HepG2 cells - 8 hour (AID 1224873); note: nearly all actives have a fitted effect of over 55% in size
In short: as §4

[11] = qHTS RealTime-Glo MT Cell Viability Assay in HEK293 cells - 40 hour (AID 1224874); details: RealTime-Glo luminescence; max response: stronger effect = lower value; note: nearly all actives have a fitted effect of over 50% in size
In short: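 Kinetic, non-lysing viability readout. Seed HEK293 (600/well) with reagent, incubate 5 h at 37 C/5% CO2, pin 23 nL compound in DMSO, incubate at 37 C, read luminescence at 0, 8, 16, 24, 32, 40 h.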

[12] = A CellTox Green Cytotoxicity Assay to monitor cytotoxicity in HEK293 cells - 24 hour (AID 1224875); note: nearly all actives have a fitted effect of over 45% in size
In short: as §3

[13] = A CellTox Green Cytotoxicity Assay to monitor cytotoxicity in HepG2 cells - 16 hour (AID 1224876); note: nearly all actives have a fitted effect of over 45% in size
In short: (§5)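 Cytotoxicity was tracked as dead-cell DNA fluorescence in HepG2 cells treated with test compounds at 37 C; each time-point value comes from one kinetic series spanning 0, 8, 16, 24, 32 and 40 h.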

[14] = A CellTox Green Cytotoxicity Assay to monitor cytotoxicity in HepG2 cells - 24 hour (AID 1224878); note: nearly all actives have a fitted effect of over 45% in size
In short: as §5

[15] = A CellTox Green Cytotoxicity Assay to monitor cytotoxicity in HepG2 cells - 40 hour (AID 1224879); note: nearly all actives have a fitted effect of over 40% in size
In short: as §5

[16] = qHTS assay to identify small molecule agonists of the hypoxia (HIF-1) signaling pathway (AID 1224846; active = well fitted activation curve with a large enough effect in the signal ratio in the repeat runs, not every such curve was filed as active; the % refers to the signal ratio)
In short: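 ME-180 HRE-bla reporter cells; compounds in DMSO, 17 h at 37C; read-out beta-lactamase via CCF4-AM FRET.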

[17] = qHTS RealTime-Glo MT Cell Viability Assay in HepG2 cells - 32 hour (AID 1224877); note: nearly all actives have a fitted effect of over 55% in size
In short: as §1

[18] = qHTS assay to identify small molecule agonists of H2AX (AID 1224845; active = well fitted activation curve with a large enough effect in the signal ratio in the repeat runs, not every such curve was filed as active; the % refers to the signal ratio)
In short: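 Phospho-H2AX Ser139 measured by HTRF (ex 320 nm; em 665 and 620 nm) after 24 hr antibody incubation. Compounds, 15 concentrations, 0.76% DMSO, were applied to CHO-K1 cells for 3hr at 37C before lysis.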

[19] = qHTS assay to identify small molecule antagonists of the estrogen related receptor (ERR) signaling pathway from Tox21 library (AID 1224848); note: nearly all actives have a fitted effect of over 50% in size; note: potency is the fitted concentration of half-maximal effect
In short: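 Luciferase luminescence (ONE-Glo, 30 min room temperature) was the read-out. Cells of the NTP-supplied ERR line, 2,000 per well, were given 6 h at 37 C before compound addition in DMSO and 18 h exposure at 37 C.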

[20] = qHTS assay to identify small molecule agonists of the estrogen related receptor (ERR) signaling pathway from Tox21 library (AID 1224849; calls by dose curve; note: nearly all actives have a fitted effect of over 15% in size); details: ERR reporter cell line, ONE-Glo luciferase, 18 h; at 92.4 µM (top of the series) unless noted
In short: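 Luciferase activity in ERR pathway reporter cells served as the agonist readout; exposure lasted 18 h at 37 C, with ONE-Glo detection after 30 min at room temperature.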

Thyrotropin receptor (Homo sapiens), sequence (P16473 whole entry, looked up): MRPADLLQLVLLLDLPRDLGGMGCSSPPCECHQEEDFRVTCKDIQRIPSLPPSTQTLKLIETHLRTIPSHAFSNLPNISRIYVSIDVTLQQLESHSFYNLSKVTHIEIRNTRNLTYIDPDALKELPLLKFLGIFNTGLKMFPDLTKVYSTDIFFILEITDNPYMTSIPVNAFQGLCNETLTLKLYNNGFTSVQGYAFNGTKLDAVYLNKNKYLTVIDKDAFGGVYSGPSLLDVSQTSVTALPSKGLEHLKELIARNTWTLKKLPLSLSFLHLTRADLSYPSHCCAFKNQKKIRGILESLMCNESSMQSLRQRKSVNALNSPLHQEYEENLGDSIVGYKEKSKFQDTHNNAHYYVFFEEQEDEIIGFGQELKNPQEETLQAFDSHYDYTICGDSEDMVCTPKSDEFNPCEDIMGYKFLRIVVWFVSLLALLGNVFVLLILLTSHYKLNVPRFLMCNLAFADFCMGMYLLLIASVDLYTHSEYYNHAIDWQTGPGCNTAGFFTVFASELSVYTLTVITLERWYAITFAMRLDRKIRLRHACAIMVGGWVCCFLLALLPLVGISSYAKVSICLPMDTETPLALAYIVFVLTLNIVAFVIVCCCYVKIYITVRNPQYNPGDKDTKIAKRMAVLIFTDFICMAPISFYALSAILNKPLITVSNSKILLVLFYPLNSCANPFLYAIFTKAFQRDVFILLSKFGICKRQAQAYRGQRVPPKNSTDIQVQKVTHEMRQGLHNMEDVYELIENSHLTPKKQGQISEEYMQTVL

| SMILES | outcome [1] | Potency [2] | Potency [3] | outcome [4] | Potency [5] | Potency [6] | Potency [7] | Potency [8] | Potency [9] | outcome [10] | max response [11] [%] | Potency [12] | Potency [13] | Potency [14] | Potency [15] | outcome [16] | Potency [17] | outcome [18] | Potency [19] | activity change, positive = activation [20] [%] |
| --- | --- | --- | --- | --- | --- | --- | --- | --- | --- | --- | --- | --- | --- | --- | --- | --- | --- | --- | --- | --- |
| CCCCNc1ccccc1 | inactive | inactive | inactive | inactive | inactive | inactive | inactive | inactive | inactive | inactive | 2.6 | inactive | inactive | inactive | inactive |  |  |  |  |  |
| CC(C)(C)OC(=O)N1C[C@@H](F)C[C@H]1C(=O)O | inactive | inactive | inactive | inactive | inactive | inactive | inactive | inactive |  | inactive | 2.11 | inactive | inactive | inactive | inactive | inactive |  |  |  |  |
| CO[Si](CCCNCCC[Si](OC)(OC)OC)(OC)OC | inactive | inactive | inactive | inactive |  | inactive | inactive | inactive | inactive | inactive | 5.67 | inactive | inactive | inactive | inactive | inactive | inactive |  |  |  |
| CCN1CCN(c2cc3c(cc2F)c(=O)c(C(=O)O)cn3C2CC2)CC1 | inactive | inactive | inactive | inactive | inactive |  | inactive | inactive | inactive | inactive | -0.866 | inactive | inactive | inactive | inactive |  | inactive |  |  |  |
| C=CC(=O)OCCCCCC | inactive |  | inactive | inactive | inactive | inactive | inactive | inactive | inactive | inactive | -6.6 | inactive | inactive | inactive | inactive | inactive |  | inactive |  |  |
| O=Cc1ccccc1[N+](=O)[O-] | inactive |  | inactive | inactive | inactive | inactive | inactive | inactive | inactive | inactive | -5.52 |  | inactive | inactive | inactive | inactive | inactive | inactive | inactive | 2.11 |
| NC(=O)c1ncn([C@@H]2O[C@H](CO)[C@@H](O)[C@H]2O)c1O | inactive | inactive | inactive | inactive |  | inactive | inactive |  | inactive | inactive | 9.45 |  |  |  |  |  | inactive |  |  |  |
| Cc1nccn1CC1CCc2c(c3ccccc3n2C)C1=O (centres undefined) | inactive | inactive | inactive | inactive | inactive |  | inactive | inactive |  | inactive | -14.4 | inactive | inactive | inactive | inactive |  | inactive |  |  |  |
| Fc1ccccc1-c1ccccc1 | inactive | inactive | inactive | inactive | inactive | inactive |  |  | inactive | inactive | -21.5 |  | inactive | inactive |  | inactive |  |  |  |  |
| CO | inactive | inactive | inactive | inactive | inactive | inactive | inactive | inactive |  | inactive | 3.26 | inactive | inactive | inactive | inactive |  | inactive |  | inactive | -0.295 |
| O=C1CC2(CCCC2)CC(=O)N1 | inactive | inactive | inactive | inactive | inactive | inactive | inactive | inactive | inactive | inactive | 3.72 | inactive | inactive | inactive | inactive | inactive | inactive |  |  |  |
| CCCC(C)C(=O)O (centres undefined) | inactive |  | inactive | inactive |  | inactive | inactive | inactive | inactive | inactive | -23.4 | inactive | inactive | inactive | inactive | inactive | inactive | inactive | 52.3 µM (active) | -46.3 |
| CCCCC=O | inactive | inactive | inactive | inactive | inactive | inactive | inactive | inactive |  | inactive | 2.57 | inactive | inactive | inactive | inactive | inactive |  |  |  |  |
| c1ccc2cnncc2c1 | inactive |  | inactive | inactive |  | inactive | inactive | inactive | inactive |  | 12.8 | inactive | inactive | inactive | inactive | inactive |  | inactive | inactive | -2.66 |
| CCCCCOC(=O)Nc1nc(=O)n([C@@H]2O[C@H](C)[C@@H](O)[C@H]2O)cc1F | inactive | inactive | inactive | inactive |  | inactive | inactive | inactive | inactive | inactive | 7 | inactive | inactive | inactive | inactive |  | inactive |  |  |  |
